Test [1] in a line: ATG_CRE_CIS: Attagene CIS-FACTORIAL HepG2 Assay for human cAMP Responsive Element (CRE) binding protein 3 (AID 2282926). The conditions noted are these: HepG2 CRE cis-reporter, Attagene multiplexed mRNA; actives raise or lower the signal. An outline of the steps: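 Capillary electrophoresis of 6-FAM-labelled, HpaI-digested PCR products quantified reporter transcripts. These came from HepG2 transiently transfected with cis-element reporters and exposed to test chemicals for 24 hours, with DMSO defining baseline activity.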

Test [2] has as its target CCAAT/enhancer-binding protein beta (Homo sapiens) (UniProt P17676). As to the kind of experiment: ATG_C_EBP_CIS: Attagene CIS-FACTORIAL HepG2 Assay for human CCAAT/Enhancer Binding Protein (C/EBP) beta (AID 2282927). The conditions noted are these: HepG2 Attagene cis-factorial transcription factor reporter; actives raise or lower the signal. An outline of the steps:
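Endogenous transcription factor activity in human liver HepG2 cells is inferred from induction of a CEBPB-linked reporter mRNA. Exposure lasts 24 h; activity is fitted in both directions relative to DMSO.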

Test [3] in a line: ATG_CMV_CIS: Attagene CIS-FACTORIAL HepG2 Assay for human CMV (Internal Marker) (AID 2282928).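 Further: endpoint acts as a background internal control marker rather than a target.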 Particulars: HepG2 CMV promoter reporter, transcription factor profiling; actives raise or lower the signal. An outline of the steps:
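Readout: fluorescent reporter cDNA fragments separated by capillary electrophoresis after RT-PCR and HpaI cut. Cells: HepG2 carrying transfected cis-promoter reporter constructs, dosed 24 h. Endpoint serves as background internal-marker control, fit bidirectionally versus DMSO.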

Test [4] is described as follows: ATG_DR4_LXR_CIS: Attagene CIS-FACTORIAL HepG2 Assay for human Liver X Receptor (LXR), DR4 submotif (AID 2282929). Particulars: HepG2 Attagene DR4 cis-reporter, mRNA transcription; actives raise or lower the signal. Summed up:
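Readout: reporter transcript fluorescence after RT-PCR and capillary electrophoresis, fitted bidirectionally against DMSO controls. Human HepG2 liver cells carried transiently transfected multiplexed reporter constructs; endogenous transcription factor activity measured 24 h post-dosing.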

Test [5] concerns the target Aryl hydrocarbon receptor (Homo sapiens) (UniProt P35869). As to the kind of experiment: ATG_Ahr_CIS: Attagene CIS-FACTORIAL HepG2 Assay for human Aryl Hydrocarbon Receptor (Ahr) (AID 2282930). The conditions noted are these: HepG2 AhR cis-factorial reporter transcription; actives raise or lower the signal. An outline of the steps:
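Transient MRTU transfection of HepG2 → 24 h compound exposure → total RNA, oligo(dT) RT → PCR, 6-FAM extension, HpaI cut → CE fluorescence. DMSO = baseline; bidirectional curve fit.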

Test [6] can be described thus: ATG_AP_1_CIS: Attagene CIS-FACTORIAL HepG2 Assay for human Activator Protein 1 (AP-1) (AID 2282931). The conditions noted are these: HepG2 Attagene cis-factorial AP-1 reporter mRNA; actives raise or lower the signal. An outline of the steps: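 Reporter transcripts were measured 24 h after dosing by RT-PCR and capillary electrophoresis of fluorescent fragments. Cells: HepG2 carrying transfected cis-regulated reporter constructs reading endogenous factor activity. Gain or loss fitted against DMSO.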

Test [7] is described as follows: ATG_AP_2_CIS: Attagene CIS-FACTORIAL HepG2 Assay for human Activator Protein 2 (AP-2) (AID 2282932). Particulars: HepG2 AP-2 cis-reporter, Attagene transcription factor profiling; actives raise or lower the signal. Summed up:
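Transiently transfected HepG2 cells are exposed to chemical for 24 h. Reporter transcripts are then measured as fluorescence following RT-PCR and capillary separation, and gain- or loss-of-signal is fitted relative to DMSO.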

The nature of test [8]: ATG_BRE_CIS: Attagene CIS-FACTORIAL HepG2 Assay for human Bone Morphogenetic Protein (BMP) Response Element (BRE) (AID 2282933). Particulars: HepG2 BMP response element reporter, Attagene transcription factor profiling; actives raise or lower the signal. An outline of the steps: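 Endogenous transcription factor activity at a BMP response element was monitored in transfected HepG2 cells 24 h after dosing. Fluorescent RT-PCR products were resolved by capillary electrophoresis, and activity was fitted in both directions versus DMSO.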

Test [9] addresses Retinoic acid receptor alpha (Homo sapiens) (UniProt P10276). As to the kind of experiment: ATG_DR5_RAR_CIS: Attagene CIS-FACTORIAL HepG2 Assay for human Retinoic Acid Receptor Alpha (RARE), DR5 submotif (AID 2282934). Particulars: HepG2 Attagene cis-factorial RARE DR5 reporter, mRNA; actives raise or lower the signal. An outline of the steps: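 Transient MRTU transfection of HepG2; 24 h compound treatment; TriZol RNA, oligo(dT) RT, PCR, FAM labelling, capillary electrophoresis. Bidirectional fit vs DMSO. Endogenous TF activity at DR5 RARE.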

Test [10] deals with Transcription factor E2F1 (Homo sapiens) (UniProt Q01094). Kind of test: ATG_E2F_CIS: Attagene CIS-FACTORIAL HepG2 Assay for human E2F Transcription Factor 1 (AID 2282935). The conditions noted are these: HepG2 Attagene cis-reporter, E2F reporter RNA transcripts; actives raise or lower the signal. An outline of the steps: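 Fluorescent RT-PCR products, digested with HpaI for 2 h at 37 C, are separated by capillary electrophoresis. Source RNA comes from transfected HepG2 cultures treated for 24 h.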
Chain of Transcription factor E2F1 (Homo sapiens) (Q01094 whole entry, looked up): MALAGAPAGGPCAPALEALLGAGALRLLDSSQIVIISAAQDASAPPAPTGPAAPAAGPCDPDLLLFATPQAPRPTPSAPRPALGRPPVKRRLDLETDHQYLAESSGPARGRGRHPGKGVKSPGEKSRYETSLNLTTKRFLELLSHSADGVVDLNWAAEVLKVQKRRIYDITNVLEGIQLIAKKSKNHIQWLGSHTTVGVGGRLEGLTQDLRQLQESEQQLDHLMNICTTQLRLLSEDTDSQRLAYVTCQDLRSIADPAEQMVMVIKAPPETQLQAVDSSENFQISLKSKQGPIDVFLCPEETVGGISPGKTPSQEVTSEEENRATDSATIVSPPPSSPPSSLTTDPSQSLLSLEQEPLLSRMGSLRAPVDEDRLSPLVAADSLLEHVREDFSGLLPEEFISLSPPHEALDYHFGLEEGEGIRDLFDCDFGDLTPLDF

Test [11] in a line: ATG_E_Box_CIS: Attagene CIS-FACTORIAL HepG2 Assay for human Enhancer Box (E-box) (AID 2282936). Particulars: HepG2 E-box cis-reporter transcription, actives raise or lower the signal. Summed up:
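Fluorescent reporter fragments separated by capillary electrophoresis gave the signal; mRNA came from HepG2 cells transfected with cis-element reporters and treated 24 h. Curves fitted bidirectionally relative to DMSO controls.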

Test [12] is described as follows: ATG_M_61_CIS: Attagene CIS-FACTORIAL HepG2 Assay for M61 Transcription Factor (Internal Marker) (AID 2282937). The conditions noted are these: HepG2 Attagene CIS-FACTORIAL M61 internal marker reporter; actives raise or lower the signal. Summed up: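 Readout: fluorescent reporter mRNA fragments resolved by capillary electrophoresis after RT-PCR. Transiently transfected human HepG2 cells carried MRTU constructs reporting endogenous TF activity; 24 h chemical exposure; gain or loss of signal fitted relative to DMSO.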

Test [13] can be described thus: ATG_EGR_CIS: Attagene CIS-FACTORIAL HepG2 Assay for human Early Growth Response 1 (EGR1) (AID 2282938). Particulars: HepG2 Attagene CIS-FACTORIAL EGR reporter mRNA; actives raise or lower the signal. An outline of the steps: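 Read-out: fluorescent reporter-mRNA fragments resolved by capillary electrophoresis after RT-PCR, 24 h post-dose in transiently transfected HepG2. Endogenous transcription-factor activity reported via cis-element-regulated reporter units; gain or loss fitted relative to DMSO.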

A short description of test [14]: ATG_M_19_CIS: Attagene CIS-FACTORIAL HepG2 Assay for M19 Transcription Factor (Internal Marker) (AID 2282939). Particulars: HepG2 Attagene CIS-FACTORIAL M19 internal marker reporter; actives raise or lower the signal. Summed up:
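Background-control endpoint from a multiplexed HepG2 reporter panel. Cells carrying cis-regulated reporter constructs are treated 24 h, then reporter transcripts are amplified, fluorescently labelled and sized by capillary electrophoresis. DMSO defines baseline.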

The nature of test [15]: ATG_ERE_CIS: Attagene CIS-FACTORIAL HepG2 Assay for Estrogen Response Element (ERE) (AID 2282940). Particulars: HepG2 ERE cis-reporter, Attagene RNA transcript; actives raise or lower the signal. An outline of the steps: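 Cells used were human hepatoma HepG2, transfected with multiple reporter transcription units under cis-regulatory promoters. Reporter mRNA, read 24 h post-dosing via fluorescent RT-PCR products on capillary electrophoresis, was fitted bidirectionally relative to DMSO.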

A short description of test [16]: ATG_Ets_CIS: Attagene CIS-FACTORIAL HepG2 Assay for human Erythroblast Transformation Specific (ETS) (AID 2282941). The conditions noted are these: HepG2 ETS cis-reporter transcription, actives raise or lower the signal. Summed up: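 RT-PCR/capillary electrophoresis fluorescence read-out of reporter mRNA; HepG2 transient multi-reporter transfection; 24 h compound exposure; gain or loss of signal fitted bidirectionally relative to DMSO.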

Test [17] addresses Hepatocyte nuclear factor 3-beta (Homo sapiens) (UniProt Q9Y261). As to the kind of experiment: ATG_FoxA2_CIS: Attagene CIS-FACTORIAL HepG2 Assay for human Forkhead box A2 (FOXA2) (AID 2282942). The conditions noted are these: HepG2 cis-reporter transcription factor activity, 24 h; actives raise or lower the signal. An outline of the steps:
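Readout: fluorescent reporter transcripts resolved by capillary electrophoresis after RT-PCR. Transiently transfected HepG2, 24 h compound exposure, endogenous TF activity at cis promoter elements. Gain or loss of signal fitted relative to DMSO.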

Test [18] is described as follows: ATG_GATA_CIS: Attagene CIS-FACTORIAL HepG2 Assay for human GATA Binding Protein (AID 2282944). Particulars: HepG2 GATA cis-element reporter, Attagene multiplex mRNA; actives raise or lower the signal. An outline of the steps:
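Endogenous transcription factor activity was captured through cis-promoter-driven reporters in transfected HepG2 cells. After 24 h exposure, reporter transcripts were quantified by RT-PCR with fluorescent capillary electrophoresis, and responses fitted both directions against DMSO.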

Test [19] in a line: ATG_GLI_CIS: Attagene CIS-FACTORIAL HepG2 Assay for human Zinc Finger Protein GLI1 (AID 2282945). Particulars: HepG2, Attagene cis-factorial reporter mRNA, GLI element; actives raise or lower the signal. An outline of the steps: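 Bidirectional curve fits relative to DMSO, using reporter mRNA levels from RT-PCR plus capillary electrophoresis. Cells were HepG2 transiently carrying cis-regulated reporter constructs, harvested 24 h after dosing.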

Test [20] is described as follows: ATG_FoxO_CIS: Attagene CIS-FACTORIAL HepG2 Assay for human Forkhead box O (FoxO) (AID 2282943). Particulars: HepG2 Attagene cis-reporter, FoxO element, mRNA; actives raise or lower the signal. An outline of the steps:
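HepG2, transient MRTU transfection (cis element, endogenous TFs). Dose 24 h. TriZol RNA → oligo(dT) RT → PCR → 6-FAM primer extension → HpaI cut → CE. Gain/loss vs DMSO.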

What is called AC50 is the concentration giving half of the maximal activity seen.

The source made the active and inactive calls. How the source made its calls: active means hit-call score of the fitted dose curve at least 0.9, where 1 is the maximum; inactive means score below 0.9.

Chain of Aryl hydrocarbon receptor (Homo sapiens) (P35869 whole entry, looked up): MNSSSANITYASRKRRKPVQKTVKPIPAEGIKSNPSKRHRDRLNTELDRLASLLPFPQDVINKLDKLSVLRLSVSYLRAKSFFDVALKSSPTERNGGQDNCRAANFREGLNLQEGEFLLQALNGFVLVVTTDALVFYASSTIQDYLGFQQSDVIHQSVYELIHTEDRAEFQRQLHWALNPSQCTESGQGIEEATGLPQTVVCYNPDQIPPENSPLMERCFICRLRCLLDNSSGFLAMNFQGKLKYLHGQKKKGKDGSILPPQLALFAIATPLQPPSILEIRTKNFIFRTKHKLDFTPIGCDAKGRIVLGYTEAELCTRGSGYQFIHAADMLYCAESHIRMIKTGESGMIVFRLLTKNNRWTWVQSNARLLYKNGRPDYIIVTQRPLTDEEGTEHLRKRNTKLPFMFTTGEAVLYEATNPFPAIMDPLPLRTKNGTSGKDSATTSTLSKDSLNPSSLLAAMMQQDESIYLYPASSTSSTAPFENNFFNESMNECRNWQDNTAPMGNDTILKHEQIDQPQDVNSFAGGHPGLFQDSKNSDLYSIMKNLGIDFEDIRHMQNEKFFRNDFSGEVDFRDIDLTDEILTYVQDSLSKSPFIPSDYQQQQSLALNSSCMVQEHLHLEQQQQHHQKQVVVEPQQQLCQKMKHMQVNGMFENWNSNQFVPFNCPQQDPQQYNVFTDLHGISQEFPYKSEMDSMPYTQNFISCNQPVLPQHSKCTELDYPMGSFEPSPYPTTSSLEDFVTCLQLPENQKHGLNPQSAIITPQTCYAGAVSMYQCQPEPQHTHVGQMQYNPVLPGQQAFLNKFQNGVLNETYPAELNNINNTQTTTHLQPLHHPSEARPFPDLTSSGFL
Chain of Hepatocyte nuclear factor 3-beta (Homo sapiens) (Q9Y261 whole entry, looked up): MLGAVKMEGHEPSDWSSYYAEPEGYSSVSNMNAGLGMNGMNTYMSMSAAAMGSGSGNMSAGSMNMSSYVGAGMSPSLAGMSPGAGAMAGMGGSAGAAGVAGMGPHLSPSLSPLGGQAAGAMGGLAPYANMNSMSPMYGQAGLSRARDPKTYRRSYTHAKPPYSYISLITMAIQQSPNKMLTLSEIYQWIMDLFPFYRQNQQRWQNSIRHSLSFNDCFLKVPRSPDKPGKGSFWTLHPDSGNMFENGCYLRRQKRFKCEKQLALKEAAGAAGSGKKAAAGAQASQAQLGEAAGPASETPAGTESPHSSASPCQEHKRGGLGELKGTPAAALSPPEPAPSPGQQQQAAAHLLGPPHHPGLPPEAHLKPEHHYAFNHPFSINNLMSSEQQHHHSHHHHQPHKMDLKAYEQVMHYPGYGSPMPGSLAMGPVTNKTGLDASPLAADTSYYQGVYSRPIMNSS
Chain of Retinoic acid receptor alpha (Homo sapiens) (P10276 whole entry, looked up): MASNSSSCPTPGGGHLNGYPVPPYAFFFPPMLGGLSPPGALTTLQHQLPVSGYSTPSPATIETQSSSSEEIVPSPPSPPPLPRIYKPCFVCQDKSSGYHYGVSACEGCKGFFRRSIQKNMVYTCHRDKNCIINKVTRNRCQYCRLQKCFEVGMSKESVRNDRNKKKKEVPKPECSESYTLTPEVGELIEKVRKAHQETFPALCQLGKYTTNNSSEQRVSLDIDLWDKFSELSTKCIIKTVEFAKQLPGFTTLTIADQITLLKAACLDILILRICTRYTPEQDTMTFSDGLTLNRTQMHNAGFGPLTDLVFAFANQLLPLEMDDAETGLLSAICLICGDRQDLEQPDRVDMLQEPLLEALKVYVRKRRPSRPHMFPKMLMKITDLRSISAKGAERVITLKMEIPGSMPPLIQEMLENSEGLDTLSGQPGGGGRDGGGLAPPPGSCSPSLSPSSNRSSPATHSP
Chain of CCAAT/enhancer-binding protein beta (Homo sapiens) (P17676 whole entry, looked up): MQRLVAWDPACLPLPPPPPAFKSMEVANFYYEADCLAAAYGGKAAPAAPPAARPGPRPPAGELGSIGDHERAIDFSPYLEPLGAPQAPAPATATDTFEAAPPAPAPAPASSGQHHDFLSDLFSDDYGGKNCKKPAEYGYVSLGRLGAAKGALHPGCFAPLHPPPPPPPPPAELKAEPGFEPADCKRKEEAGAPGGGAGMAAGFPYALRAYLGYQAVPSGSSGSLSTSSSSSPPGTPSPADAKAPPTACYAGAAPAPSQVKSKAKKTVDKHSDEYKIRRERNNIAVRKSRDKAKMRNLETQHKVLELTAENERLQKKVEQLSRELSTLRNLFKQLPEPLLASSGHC

Take `Cc1cn([C@H]2C[C@H](N=[N+]=[N-])[C@@H](CO)O2)c(=O)[nH]c1=O`: the outcome in [1], in test [2], in test [4], in test [5], in [6] and in test [7] was inactive. Further, the molecule was called inactive in [8], in test [9], in [10], in [11], in test [12] and in test [13]. Also, the outcome in test [14], in test [15], in test [16], in [17], in [18] and in [19] was inactive. The AC50 in test [3] was 27.4 µM (active).

In the case of `Clc1ccccc1C(c1ccccc1)(c1ccccc1)n1ccnc1`, the molecule was called inactive in test [1], in test [2], in test [7], in test [9], in test [10] and in test [11]. The result in [12], in test [14], in test [16], in [17] and in test [19] was inactive. The AC50 is 17.8 µM (active) in test [3]; 1.48 µM (active) in [4]; 3.01 µM (active) in test [5]; 10.4 µM (active) in test [6]; 11.1 µM (active) in test [8]; 8.64 µM (active) in [13]. Besides, the AC50 in test [15] is 0.438 µM (active); in [18] it was 15.6 µM (active).

Regarding `Cc1ccc(C(C)C)cc1`, the result in [1], in [2], in test [3], in test [4], in test [5] and in test [6] was inactive. Besides, the result in [7], in test [8], in test [9], in [10], in test [12] and in test [13] was inactive. Further, the molecule was classed as inactive in test [14], in test [15], in test [16], in [17], in [20] and in test [18]. Moreover, the outcome in test [19] was inactive.
